Screens: PubChem BioAssay, several laboratories
MEKK3 PB1 HTS – MEKK3-MEK5 PB1 interaction, increase or decrease; AID 1529; Q99759; bead-based flow cytometry, Alexa488-MEK5 binding to MEKK3; actives lie on both sides; 0 = blocked by unlabeled MEK5, 100 = vehicle; hit rate 1.4% among 290,000; binding response (% of control), % at 10 µM;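 active = binding response more than 3 SD above or below the average of its plate-row segment, actives on both sides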;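 note: Alexa488 bead fluorescence after subtracting the streptavidin-only scavenger bead signal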
DNA FID counter – fluorescent intercalator displacement, NS3 helicase counter-screen | AID 1845 | inhibition, % at 7.9 µM | hit rate 0.17% among 290,000 | DNA fluorescent intercalator displacement, fluorescence; in the data active = inhibition above about 37%;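 note: 0% = vehicle and 100% = reference compound; higher means more ethidium bromide displaced from hairpin DNA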
dFosB activator – activators of mouse delta FosB homodimer; hit rate 0.99% among 340,000; activation, % at 25 µM; P13346; purified delta FosB, TAMRA-CDK5 oligo fluorescence polarization; percent of positive-control signal above neutral wells;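 active = mean activation above about 17%, with every replicate also reaching it, limit read from the data, passing the limit was not always enough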
Target sequence (P13346 whole entry, looked up): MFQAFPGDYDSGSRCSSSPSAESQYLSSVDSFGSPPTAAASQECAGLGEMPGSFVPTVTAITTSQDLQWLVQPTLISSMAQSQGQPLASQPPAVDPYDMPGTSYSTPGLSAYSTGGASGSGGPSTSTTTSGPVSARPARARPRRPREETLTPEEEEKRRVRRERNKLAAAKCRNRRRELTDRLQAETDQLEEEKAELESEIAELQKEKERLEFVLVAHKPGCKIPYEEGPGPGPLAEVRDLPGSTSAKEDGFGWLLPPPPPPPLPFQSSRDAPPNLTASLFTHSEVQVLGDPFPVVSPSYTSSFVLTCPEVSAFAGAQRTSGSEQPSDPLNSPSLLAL
MEKK2 mut-MEK5 – signal of MEK5 binding to mutant human MEKK2 PB1 domain; bead flow cytometry, Alexa488-MEK5 binding to MEKK2 mutant; hit rate 0.35% among 290,000; AID 1530; percent response, % at 10 µM; in the data active = percent response above about 24%, passing the limit was not always enough
MEKK2 WT-MEK5 – raises or lowers MEK5 binding to wildtype human MEKK2 PB1 domain. hit rate 1.1% among 290,000. AID 1531. binding response (% of control), % at 10 µM. bead flow cytometry, Alexa488-MEK5 binding to MEKK2 WT; actives lie on both sides. Q9Y2U5; in the data active = binding response below about 67% or above about 130%
MEKK2wt confirm – raises or lowers MEK5 binding to wildtype human MEKK2, retest; bead flow cytometry, Alexa488-MEK5 binding to MEKK2 WT; actives lie on both sides; hit rate 2.4% among 5,900; binding response (% of control), % at 10 µM; shares compounds with MEKK3 PB1 HTS; in the data active = binding response below about 16% or above about 210%; inactive = in between
MEKK2mut-MEK5 – signal of MEK5 binding to mutant human MEKK2, retest; shares compounds with MEKK3 PB1 HTS; bead flow cytometry, Alexa488-MEK5 binding to MEKK2 mutant; percent response, % at 10 µM; hit rate 2% among 5,900; in the data active = percent response mostly above about 71%, no sharp cut-off; inactive = mostly below about 38%;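 note: higher means compound restores mutant binding toward wildtype level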
MEKK3-MEK5 inh – MEKK3-MEK5 PB1 inhibition, single concentration confirmation; binding response (% of control), % at 10 µM; bead flow cytometry, Alexa488-MEK5 binding to MEKK3; active compounds read low; shares compounds with MEKK3 PB1 HTS; AID 1894; hit rate 1.8% among 5,900;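 active = binding response below 72% of control, or above a set upper limit, though filed actives all read lower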;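 note: 100% = DMSO only wells and 0% = binding blocked by excess unlabeled MEK5; lower values mean stronger disruption of MEK5 binding to MEKK3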
Active calls of the source: *; u = inconclusive; x = no result shown; [ ] = remark or other dose. The list is not random: actives were taken first. Their share in the collection is about 2.9%.

SMILES	MEKK3 PB1 HTS	DNA FID counter	dFosB activator	MEKK2 mut-MEK5	MEKK2 WT-MEK5	MEKK2wt confirm	MEKK2mut-MEK5	MEKK3-MEK5 inh
Cc1ccc(/C(C#N)=C\c2ccc(N3CCOCC3)o2)cc1	108	-13	-15	3	105	x	x	x
CC1(C)c2ccccc2N(CC(N)=O)C12C=Cc1ccccc1O2 (stereo unspecified)	102	-9	12	3	94	x	x	x
O=C(CC1C(=O)NCCN1CCCc1ccccc1)NCCc1ccccc1Cl (stereo unspecified)	102	-20	7	31*	126	146	21	103
Cc1nc(CS(=O)(=O)c2ccc(Cl)cc2)cc(Sc2ccccc2Cl)n1	105	-23	-12	9	105	x	x	x
O=C1NC(c2ccccc2)=N/C1=C/c1ccco1	138*	-1	1	2	111	104	0	101
CCOc1cccc(CN2CCCC(C(=O)Nc3cccc(-n4cccn4)c3)C2)c1 (stereo unspecified)	104	15	-6	10	120	x	x	x
O=C(CSc1nc2c(sc3ccccc32)c(=O)n1CCCN1CCCC1)NCC1CCCO1 (stereo unspecified)	101	11	-15	5	103	x	x	x
COc1ccc(/C=N/NC(=O)CCn2c3ccccc3c3ccccc32)cc1OC	101	-10	14	0	106	x	x	x
COC(=O)c1ccc(C(=O)N2CCCC(N3CCN(c4ccccc4)CC3)C2)nc1 (stereo unspecified)	101	-30	-4	8	105	x	x	x
Cc1nc2cc(NC(=O)COc3ccc(C#N)cc3)ccc2n1-c1ccccc1	2.0*[inhibitor]	-25	-6	-16	2.0*[inhibitor]	98	-3	101
CC(=O)N(Cc1cccs1)Cc1cc2ccc(C)c(C)c2nc1Cl	104	-8	-18	-1	104	x	x	x
O=C(CCc1nc(-c2ccccc2F)no1)NC1CCN(Cc2ccccc2)CC1	106	10	0	24*	121	108	0	97
CSc1cccc(CN2CCC(CO)(Cc3cccc(C(F)(F)F)c3)CC2)c1	105	21	5	17	138*	126	17	108
COc1ccccc1N(CN1C(=O)c2ccccc2C1=O)C(=O)c1cccc(C)c1	141*	-16	-3	0	107	-3.0*[inhibitor]	2	103
Cc1ccc2c(c1)N(C(C)C(=O)NCc1ccc3c(c1)OCO3)C(=O)CO2 (stereo unspecified)	30*[inhibitor]	-15	-6	-14	29*[inhibitor]	130	12	107
CC(C)(C)N(Cc1ccccc1)C(=O)COC(=O)C1=NN(c2ccccc2)C(=O)CC1	x	x	-11	x	x	x	x	x
COc1cc(-c2nc(C(=O)NC3CCN(Cc4ccccc4)CC3)cc3c2[nH]c2ccccc23)cc(OC)c1OC	105	20	0	21	147*	170	47	107
CCOC(=O)c1ccc(NC(=O)CN2C(=O)CSCC2=O)cc1	132*	-2	-5	0	103	96	-2	93
COc1ccccc1C(=O)NC(=O)COC(=O)c1cc[n+]([O-])cc1	x	x	-2	x	x	x	x	x
COC(=O)CSc1nc(C)cc(C)n1	103	2	-1	5	103	x	x	x
Cc1ccccc1NC(=O)COC(=O)CNC(=O)c1sc2ccccc2c1Cl	103	-15	-12	-2	98	x	x	x
COc1ccc(C(CCN2CCCC(C)C2)c2c(OC)cc(OC)c3c(C)cc(=O)oc23)cc1 (stereo unspecified)	120	x	-10	7	138*	117	6	104
CN1C/C(=C\c2ccc(N3CCOCC3)cc2)C(=O)/C(=C/c2ccc(N3CCOCC3)cc2)C1	89	-13	-11	-4	81	x	x	x
COc1ccc(/C=C2\SC(=S)N(CC3CCCO3)C2=O)cc1 (stereo unspecified)	92	-7	-7	-12	89	x	x	x
O=C(/C=C/c1ccccc1)NC(=S)Nc1ccccc1	122*	-9	0	14	120	112	7	107
SMILES	MEKK3 PB1 HTS	DNA FID counter	dFosB activator	MEKK2 mut-MEK5	MEKK2 WT-MEK5	MEKK2wt confirm	MEKK2mut-MEK5	MEKK3-MEK5 inh
COc1ccc(-c2c(-c3ccc(OCC(=O)NN)cc3O)n[nH]c2C(F)(F)F)cc1	130*	-5	-3	0	107	100	-11	97
COc1ccc(C(CCN2CCCC2)c2c(OC)cc(OC)c3c(-c4ccccc4)cc(=O)oc23)cc1 (stereo unspecified)	108	x	u	20	152*	164	45	114
O=C(NCc1ccccc1)C1CCC(CNc2c(N3CCCCC3)c(=O)c2=O)CC1 (stereo unspecified)	70*[inhibitor]	-3	-10	-7	77	102	2	103
N=c1c2c(-c3ccccc3)c(-c3ccccc3)n(Cc3ccccc3)c2ncn1CCCn1ccnc1	105	40*	-5	12	146*	170	58	110
S=c1[nH]nc(COc2ccccc2)n1/N=C/c1c(Cl)cccc1Cl	103	-12	-1	1	105	x	x	x
COc1cc2nc(Nc3ccc(C)c(Cl)c3)nc(N)c2cc1OC	105	19	59*	50*	181*	198	65	105
COc1ccc(NC(=O)COC(=O)Cc2coc3cc(OC)ccc23)c(OC)c1	x	x	-4	x	x	x	x	x
COc1cccc(N(C(=O)c2snc(C(N)=O)c2N)C(C(=O)NCc2ccccc2)c2ccc(O)cc2)c1 (stereo unspecified)	97	-29	-1	-11	92	x	x	x
O=C(Cc1cccs1)NCCSc1c(-c2ccc(Cl)cc2)[nH]c2ccccc12	1.0*[inhibitor]	1	6	-14	2.0*[inhibitor]	118	5	107
Cc1cc(NC(=O)/C=C/c2ccc(Cl)cc2)no1	99	-2	0	0	103	x	x	x
CCc1ccc(CN(C)Cc2nc(COc3ccccc3)no2)nc1	x	-21	1	x	x	x	x	x
COc1ccccc1N1CCN(S(=O)(=O)c2cc(C(F)(F)F)cc(C(F)(F)F)c2)CC1	88	-2	7	-3	90	x	x	x
Cc1cccc(NC(=O)c2ccc(S(=O)(=O)C(F)F)cc2)c1C	137*	-8	-2	-1	103	109	0	104
Cc1cccnc1NC(=O)c1ccc(S(=O)(=O)N2CC(C)OC(C)C2)cc1 (stereo unspecified)	104	-3	-7	-4	97	x	x	x
Cc1cc(C)cc(NC(=O)c2ccc(S(=O)(=O)C(F)F)cc2)c1	144*	-8	2	1	110	107	6	103
Cn1nc(-c2ccc(Cl)cc2)c2cc(C(=O)NCCCN3CCCC3)sc21	105	27	-36	21	201*	176	37	106
Cc1ccc(C2(C)NC(=O)N(CC(=O)NC(=O)NC(C)(C)C)C2=O)cc1 (stereo unspecified)	101	-38	-10	1	100	x	x	x
O=C(/C=C/N1CCN(Cc2ccccc2)CC1)C(F)(F)F	62*[inhibitor]	-1	-1	-15	69	102	1	103
